Results filed as inconclusive are left out. Entries that show only a call come without a potency. Values without a mark were called inactive. Calls of active or inactive are those of the source. Unless noted, calls come from the whole dose curve.
Legend:
[1] = qHTS assay to identify small molecule agonists of the NFkB signaling pathway - cell viability counter screen (AID 1159515); note: series mostly up to about 61 µM; nearly all actives have a fitted effect of over 55% in size
Outline: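 Luminescence from CellTiter-Glo (30 min, room temperature) gives viability, measured in the same wells as the beta-lactamase reporter read. Cells were NFkB-bla ME-180, 2,000 per well, treated 5 hr with compounds.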

[2] = qHTS assay to identify small molecule agonists of the endoplasmic reticulum stress response signaling pathway (AID 1159516; active = well fitted activation curve with a large enough effect in the signal ratio in the repeat runs, not every such curve was filed as active; the % refers to the signal ratio; note: potency is the fitted concentration of half-maximal effect)
Outline: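 Read-out is beta-lactamase cleavage of a FRET substrate (405 nm excitation; 460 and 530 nm emissions) in ESRE-bla HeLa cells after a 5 hr compound exposure at 37 C. Substrate incubation ran 2 hr at room temperature.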

[3] = qHTS assay to identify small molecule agonists of the endoplasmic reticulum stress response signaling pathway - cell viability counter screen (AID 1159517);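 note: HeLa cells carrying an ER stress response element beta-lactamase reporter; series mostly up to about 61 µM; nearly all actives have a fitted effect of over 50% in size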
Outline: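 Luminescence readout: CellTiter-Glo, 30 min RT, same wells as the ESRE-bla reporter read. HeLa ESRE-bla, 1,500 cells/well, o/n 37 C; cpd 5 hr 37 C/5% CO2.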

[4] = qHTS assay to identify small molecule antagonists of the retinoid-related orphan receptor gamma (ROR-gamma) signaling pathway - cell viability counter screen (AID 1159520; active = well fitted curve in the direction sought with a large enough effect in the repeat runs; an effect the other way counts as inactive or inconclusive; note: nearly all actives have a fitted effect of over 50% in size)
Outline: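 Tet-on ROR gamma CHO cells (1,000/well) were plated 4 hr, given compounds in DMSO for 2 hr at 37 C, then induced with 1 uM final doxycycline for 16 hr. Viability was read as ATP by CellTiter-Glo luminescence after 30 min.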

[5] = qHTS assay to identify small molecule agonists of the AP-1 signaling pathway - cell viability counter screen (AID 1159525); note: nearly all actives have a fitted effect of over 55% in size
Outline: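 ME-180 AP-1-bla, 2500 cells/well, Opti-MEM + 0.5% dialyzed FBS; overnight 37 °C; cpd 15-pt titration, 5 h 37 °C; CellTiter-Glo 30 min RT; luminescence read; normalised to TOAB and DMSO controls.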

[6] = qHTS assay to identify small molecule agonists of the AP-1 signaling pathway (AID 1159526)
[7] = target: Retinoic acid receptor RXR-alpha (Homo sapiens) (UniProt P19793); assay: qHTS assay to identify small molecule agonists of the RXR signaling pathway (AID 1159527); note: nearly all actives have a fitted effect of over 35% in size
Sequence of Retinoic acid receptor RXR-alpha (Homo sapiens) (P19793 whole entry, looked up): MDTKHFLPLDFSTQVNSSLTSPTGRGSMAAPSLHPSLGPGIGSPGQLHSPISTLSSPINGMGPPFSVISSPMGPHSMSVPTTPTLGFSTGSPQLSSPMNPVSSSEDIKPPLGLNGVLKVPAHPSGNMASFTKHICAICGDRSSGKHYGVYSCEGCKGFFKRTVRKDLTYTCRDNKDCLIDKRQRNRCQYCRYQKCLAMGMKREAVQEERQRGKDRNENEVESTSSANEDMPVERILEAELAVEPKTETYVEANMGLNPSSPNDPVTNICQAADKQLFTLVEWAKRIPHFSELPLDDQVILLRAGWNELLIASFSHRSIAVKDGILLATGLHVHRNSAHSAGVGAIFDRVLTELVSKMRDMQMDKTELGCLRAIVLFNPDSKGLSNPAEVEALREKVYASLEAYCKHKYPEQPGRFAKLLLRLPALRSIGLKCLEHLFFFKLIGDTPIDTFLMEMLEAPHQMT
Outline: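 Using 9-cis retinoic acid as the reference agonist, chemicals were tested in HEK 293T cells […] for 16 hr; substrate loading lasted 2 hr at room temperature.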

[8] = qHTS assay to identify small molecule agonists of the vitamin D receptor (VDR) signaling pathway - cell viability counter screen (AID 743224; active = well fitted curve in the direction sought with a large enough effect in the repeat runs; an effect the other way counts as inactive or inconclusive; note: series mostly up to about 63 µM; nearly all actives have a fitted effect of over 50% in size)
Outline: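 Luminescence from CellTiter-Glo, read after 30 min at room temperature, reports viability of VDR-bla cells treated with compounds for 16 h at 37C in the wells used for the beta-lactamase FRET read.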

[9] = qHTS assay to identify small molecule antagonists of the vitamin D receptor (VDR) signaling pathway - cell viability counter screen (AID 743225; active = well fitted curve in the direction sought with a large enough effect in the repeat runs; an effect the other way counts as inactive or inconclusive; note: nearly all actives have a fitted effect of over 50% in size)
Outline: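 Compounds were pinned onto VDR-bla HEK 293T cells together with 1-alpha,25-dihydroxyvitamin D3 at 3 nM final. After 16 h at 37C and 5% CO2 plus the reporter readout, cell viability was measured by CellTiter-Glo luminescence (30 min, room temperature).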

[10] = target: Nuclear receptor ROR-gamma (Homo sapiens) (UniProt P51449); assay: qHTS assay to identify small molecule antagonists of the retinoid-related orphan receptor gamma (ROR-gamma) signaling pathway (AID 1159521; active = well fitted curve in the direction sought with a large enough effect in the repeat runs; an effect the other way counts as inactive or inconclusive; note: nearly all actives have a fitted effect of over 50% in size; note: potency is the fitted concentration of half-maximal effect)
Outline: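 Test compounds were applied to Tet-on RORγ CHO cells 2 h ahead of doxycycline hyclate (1 uM final). Luciferase reporter activity was quantified by luminescence after 16 h at 37 C and 5% CO2.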

SMILES	Potency [1]	Potency [2]	Potency [3]	Potency [4]	Potency [5]	Potency [6]	Potency [7]	Potency [8]	Potency [9]	Potency [10]
[O-][Cl+3]([O-])([O-])O	inactive	inactive	inactive	inactive	inactive	inactive	inactive			
O=P(Cl)(Cl)Cl	inactive	inactive	inactive	inactive	inactive	inactive	inactive	inactive	inactive	
ClSC(Cl)(Cl)Cl	inactive	inactive	inactive	inactive	inactive		inactive	inactive	inactive	inactive
COc1cnc(OC)n2nc(NS(=O)(=O)c3c(OCC(F)F)cccc3C(F)(F)F)nc12	inactive	inactive	inactive	inactive	inactive	inactive			inactive	inactive
CCC(C)c1cccc(C(C)CC)c1O (configuration not stated)	inactive	inactive	inactive	inactive			inactive			inactive
CCN(CC)CCN1C(=O)CN=C(c2ccccc2F)c2cc(Cl)ccc21	inactive	inactive	inactive	inactive	inactive	inactive		inactive	inactive	inactive
O=C(O)[C@H](O)[C@@H](O)C(=O)O	inactive	inactive	inactive	inactive		inactive		inactive	inactive	inactive
CC(=O)O.CC(=O)O.CC(=O)O.CC(=O)O.CC(=O)O.CC(=O)O.CC(=O)O.O.O.[Cr].[Cr].[Cr]	inactive	inactive	inactive	inactive	inactive	inactive	inactive	inactive	inactive	
C#CCO	inactive	inactive	inactive	inactive	inactive	inactive	inactive	inactive	inactive	
CC(C)C(Br)C(=O)NC(N)=O (configuration not stated)	inactive	inactive	inactive	inactive		inactive		inactive	inactive	inactive
O=S(=O)(O)F	inactive	inactive	inactive	inactive	inactive	inactive	inactive	inactive	inactive	
CC(C)N(C(=O)SC/C(Cl)=C/Cl)C(C)C	inactive	inactive	inactive	inactive	inactive		inactive	inactive	inactive	inactive
CC[C@]1(O)CC[C@H]2[C@@H]3CCC4=CCCC[C@@H]4[C@H]3CC[C@@]21C	inactive	inactive	inactive	inactive	inactive				inactive	inactive
CSC(C)(C)/C=N/O	inactive	inactive	inactive	inactive	inactive	inactive		inactive	inactive	inactive
[Cl-].[Cl-].[Sn+2]	inactive	inactive	inactive	inactive	inactive	inactive	inactive	inactive		
CCN(CC)C(=O)N[C@@H]1C=C2c3cccc4[nH]cc(c34)C[C@@H]2N(C)C1	inactive	inactive	inactive	inactive	inactive	inactive	inactive	inactive	inactive	
COP(=O)(OC)O/C(=C\Cl)c1cc(Cl)c(Cl)cc1Cl	inactive	inactive	inactive	inactive	inactive					38.6 µM (active)
O=[N+]([O-])c1ccc(Cl)c(Cl)c1Cl	inactive	inactive	inactive	inactive	inactive		inactive		inactive	inactive
C1=CCC=C1	inactive	inactive	inactive	inactive						inactive

SMILES	Potency [1]	Potency [2]	Potency [3]	Potency [4]	Potency [5]	Potency [6]	Potency [7]	Potency [8]	Potency [9]	Potency [10]
CC[N+]1(CC)CCC(OC(=O)C(O)(c2ccccc2)c2ccccc2)C1 (configuration not stated)	inactive	inactive	inactive	inactive	inactive	inactive	inactive	inactive	inactive	
CCn1cc[n+](C)c1 (tested in a mixture with another compound)	inactive	inactive	inactive	inactive	inactive	inactive	inactive	inactive	inactive	
CCNS(=O)(=O)C(F)(F)C(F)(F)C(F)(F)C(F)(F)C(F)(F)C(F)(F)C(F)(F)C(F)(F)F	inactive	inactive	inactive	inactive	inactive			inactive		inactive
CC(Cl)CCl (configuration not stated)	inactive	inactive	inactive	inactive	inactive	inactive	inactive			
Clc1ccc(C2(Cn3cncn3)OCCO2)c(Cl)c1	inactive	inactive	inactive	inactive	inactive	inactive				inactive
N#CSCc1ccccc1	inactive	inactive	inactive	inactive	inactive	inactive	inactive	inactive		
CC(Cc1ccc(O)cc1)NCC(O)c1cc(O)cc(O)c1 (configuration not stated)	inactive	inactive	inactive	inactive	inactive		inactive	inactive		inactive
ClC1(Cl)C2(Cl)C3(Cl)C4(Cl)C(Cl)(Cl)C5(Cl)C3(Cl)C1(Cl)C5(Cl)C24Cl (configuration not stated)	inactive	inactive	inactive	inactive	inactive	inactive	inactive	inactive	inactive	
NC1CCC(CC2CCC(N)CC2)CC1 (configuration not stated)	inactive	inactive	inactive	inactive	inactive	inactive		inactive		inactive
O=[N+]([O-])c1ccccc1-c1ccccc1	inactive	inactive	inactive	inactive	inactive		inactive		inactive	inactive
CNC(=O)O/N=C(\C)C(C)S(C)(=O)=O (configuration not stated)	inactive	inactive	inactive	inactive	inactive			inactive		inactive
Clc1cc(Cl)c(-c2cc(Cl)c(Cl)cc2Cl)cc1Cl	inactive	inactive	inactive	inactive	inactive			inactive	inactive	inactive
CNC(C)(C)Cc1ccccc1	inactive	inactive	inactive	inactive	inactive	inactive	inactive	inactive	inactive	
N#Cc1ccc(N(CC(N)=O)CC(F)(F)F)cc1C(F)(F)F	inactive	inactive	inactive	inactive	inactive	inactive	inactive	inactive	inactive	
CC#C[C@]1(O)CC[C@H]2[C@@H]3C[C@H](C)C4=CC(=O)CC[C@]4(C)[C@H]3CC[C@@]21C	inactive	inactive	inactive	inactive					inactive	26.6 µM (active)
C=Cc1cccc(CCl)c1	inactive	inactive	inactive	inactive		inactive		inactive		inactive
C=CCBr	inactive	inactive	inactive	inactive	inactive	inactive	inactive			
CCCC[N+]1(C)CCCC1 (tested in a mixture with another compound)	inactive	inactive	inactive	inactive	inactive	inactive	inactive	inactive		
ClC1=C(Cl)[C@]2(Cl)[C@@H]3[C@H]4C[C@H]([C@@H]5O[C@H]45)[C@@H]3[C@@]1(Cl)C2(Cl)Cl	inactive	inactive	inactive	inactive	inactive					27.3 µM (active)

SMILES	Potency [1]	Potency [2]	Potency [3]	Potency [4]	Potency [5]	Potency [6]	Potency [7]	Potency [8]	Potency [9]	Potency [10]
CCC(OC(C)=O)C(CC(C)NC)(c1ccccc1)c1ccccc1 (configuration not stated)	inactive	inactive	inactive							
[Cl-].[Cl-].[Cl-].[Yb+3]	inactive	inactive	inactive	inactive		inactive		inactive		
O=c1[nH]c2cc(Cl)ccc2n1C1CCNCC1	inactive	inactive	inactive	inactive	inactive	inactive		inactive		
C=CCOC(=O)c1ccccc1N	inactive	inactive	inactive	inactive	inactive	inactive		inactive	inactive	
CCC1COC(Cn2cncn2)(c2ccc(Cl)cc2Cl)O1 (configuration not stated)	inactive	inactive	inactive	inactive		inactive		inactive	inactive	
NC(=O)C(Cl)Cl	inactive	inactive	inactive	inactive	inactive	inactive	inactive		inactive	
CCCN	inactive	inactive	inactive	inactive	inactive	inactive		inactive	inactive	
O.O.O.O.O.O.O=S(=O)([O-])[O-].[Ni+2]	inactive	inactive	inactive	inactive	inactive	inactive	inactive		inactive	
CCCCn1cc[n+](C)c1.[Cl][Fe-]([Cl])([Cl])[Cl]	inactive	inactive	inactive	inactive	inactive	inactive	inactive	inactive	inactive	
O=c1[nH]c(Cl)c(Cl)cc1Cl	inactive	inactive	inactive	inactive	inactive	inactive			inactive	
CCO/N=C(\CC)C1=C(O)CC(c2c(C)cc(C)cc2C)CC1=O (configuration not stated)	inactive	inactive	inactive		inactive	inactive				inactive
COP(=S)(OC)Oc1nc(Cl)c(Cl)cc1Cl	inactive	inactive	inactive	inactive	inactive			inactive	inactive	
[C-]1=CC=CC1.[Cl][Zr+2][Cl].c1cc[cH-]c1	inactive	inactive	inactive		inactive	inactive		inactive	inactive	inactive
COC(=O)C(C)N(C(=O)c1ccco1)c1c(C)cccc1C (configuration not stated)	inactive	inactive	inactive	inactive	inactive	inactive	inactive	inactive	inactive	
Oc1ccc2[nH]cc(CCCCN3CC=C(c4ccccc4)CC3)c2c1	inactive	4.25 µM (active)	inactive	inactive	inactive		inactive	inactive	inactive	
Oc1ccc(Cl)c(Cl)c1	inactive	inactive	inactive		inactive	inactive	inactive	inactive	inactive	17 µM (active)
c1cc[n+]2c(c1)-c1cccc[n+]1CC2	inactive	inactive	inactive	inactive	inactive	inactive	inactive		inactive	
O=[N+]([O-])[O-].[Tl+]	inactive	inactive	inactive	inactive		inactive	inactive		inactive	

From PubChem BioAssay (Tox21)
